Results filed as inconclusive are left out. Entries that show only a call come without a potency. Unmarked numbers belong to inactive results. The source made the active and inactive calls. Unless noted, the call rests on the fitted dose curve.
Columns and labels:
[1] = qHTS for Inhibitors of the Functional Ribonucleoprotein Complex (vRNP) of Lassa (LASV) Arenavirus: LASV Primary Screen - GLuc reporter signal (AID 1347082; calls by dose curve; tested in HEK293 reporter line; further: nearly all actives have a fitted effect of over 60% in size; on activity change, negative = inhibition: series mostly up to about 57 µM)
[2] = qHTS for Inhibitors of the Functional Ribonucleoprotein Complex (vRNP) of Lassa (LASV) Arenavirus: Viability assay - alamar blue signal for LASV Primary Screen (AID 1347083; calls by dose curve; tested in HEK293 reporter line; further: nearly all actives have a fitted effect of over 80% in size; on activity change, negative = reduced viability: series mostly up to about 57 µM)
[3] = qHTS for Inhibitors of the Functional Ribonucleoprotein Complex (vRNP) of Lymphocytic Choriomeningitis Arenaviruses (LCMV): Viability assay - alamar blue signal for LCMV Primary Screen (AID 1347085; calls by dose curve; tested in HEK293 reporter line; further: nearly all actives have a fitted effect of over 80% in size; on activity change, negative = lower viability: series mostly up to about 57 µM)
[4] = target: Nucleoprotein (Lymphocytic choriomeningitis virus (strain Armstrong)) (UniProt P09992); test: qHTS for Inhibitors of the Functional Ribonucleoprotein Complex (vRNP) of Lymphocytic Choriomeningitis Arenaviruses (LCMV): LCMV Primary Screen - GLuc reporter signal (AID 1347086); further: nearly all actives have a fitted effect of over 70% in size; on activity change, negative = inhibition: series mostly up to about 57 µM
Chain of Nucleoprotein (Lymphocytic choriomeningitis virus (strain Armstrong)) (P09992 whole entry, looked up): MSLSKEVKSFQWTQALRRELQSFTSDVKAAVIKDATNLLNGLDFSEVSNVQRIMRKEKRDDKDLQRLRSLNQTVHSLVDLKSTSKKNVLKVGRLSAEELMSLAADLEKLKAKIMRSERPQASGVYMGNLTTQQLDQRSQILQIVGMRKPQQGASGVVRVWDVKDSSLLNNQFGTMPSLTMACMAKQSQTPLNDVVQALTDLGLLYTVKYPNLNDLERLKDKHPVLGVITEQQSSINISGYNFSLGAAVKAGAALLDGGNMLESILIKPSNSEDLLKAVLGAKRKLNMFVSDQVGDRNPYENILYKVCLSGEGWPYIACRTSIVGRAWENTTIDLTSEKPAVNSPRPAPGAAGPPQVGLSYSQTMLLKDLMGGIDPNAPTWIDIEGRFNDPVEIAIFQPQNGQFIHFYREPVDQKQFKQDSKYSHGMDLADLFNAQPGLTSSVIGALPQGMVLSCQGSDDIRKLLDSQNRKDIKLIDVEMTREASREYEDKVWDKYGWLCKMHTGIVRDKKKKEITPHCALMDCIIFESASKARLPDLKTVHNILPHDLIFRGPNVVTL
Potency means the concentration at half of the fitted maximal effect.

SMILES | Potency [1] | Potency [2] | Potency [3] | Potency [4] | activity change, negative = inhibition [1] | activity change, negative = reduced viability [2] | activity change, negative = lower viability [3] | activity change, negative = inhibition [4]
COC(=O)/C=C(/C)N | inactive | inactive | inactive | inactive |  |  |  | 
O=C(O)Cc1cccc(-c2cc(CCCCCCc3ccc(O[C@H]4O[C@H](CO)[C@@H](O)[C@H](O)[C@@H]4O)c(-c4cccc(CC(=O)O)c4)c3)ccc2O[C@H]2O[C@H](CO)[C@@H](O)[C@H](O)[C@@H]2O)c1 |  |  |  |  | 1.7% [at 0.757 µM] | 10.5% [at 0.757 µM] | 2.8% [at 0.757 µM] | 2.06% [at 0.757 µM]
Nc1ccn([C@@H]2O[C@H](CO)[C@@H](O)C2O)c(=O)n1 (stereo not given in full) | inactive | inactive | inactive | inactive |  |  |  | 
Cc1ncc([N+](=O)[O-])n1CC(O)CCl (stereo not given) | inactive | inactive | inactive | inactive |  |  |  | 
CC(C)(Oc1ccc(Cl)cc1)C(=O)OCCCOC(=O)C(C)(C)Oc1ccc(Cl)cc1 | inactive | inactive | inactive | inactive |  |  |  | 
C/C=C1\[C@H]2C=C(C)C[C@]1(N)c1ccc(=O)[nH]c1C2 | inactive | inactive | inactive | inactive |  |  |  | 
CC(=O)c1ccc(OCC(=O)N2CCCCC2)cc1 | inactive | inactive | inactive | inactive |  |  |  | 
CN(C)CCN1CCN(c2cccc(Cl)c2)C1=O | inactive | inactive | inactive | inactive |  |  |  | 
COc1cccc2c1C(=O)c1c(O)c3c(c(O)c1C2=O)C[C@@](O)(C(C)=O)C[C@H]3O[C@H]1C[C@H](N)[C@H](O)[C@H](C)O1 | 1220 nM (active) | 153 nM (active) | 153 nM (active) | 273 nM (active) |  |  |  | 
CCCCCCCCCCCCCCCCCC(=O)O | inactive | inactive | inactive | inactive |  |  |  | 
CC(C)(C)NC[C@H](O)COc1nsnc1N1CCOCC1 | inactive | inactive | inactive | inactive |  |  |  | 
Cc1cc(O)cc2c1O[C@](C)(CCC[C@H](C)CCC[C@H](C)CCCC(C)C)CC2 | inactive | inactive | inactive | inactive |  |  |  | 
O=C(O)c1cccnc1 | inactive | inactive | inactive | inactive |  |  |  | 
Nc1ccc(S(=O)(=O)Nc2ccc(Cl)nn2)cc1 | inactive | inactive | inactive | inactive |  |  |  | 
O=C(O)CNC(=O)c1ccccc1 | inactive | inactive | inactive | inactive |  |  |  | 
COc1cc(C(=O)NC2CCCNC2)cc(OC)c1OC (stereo not given) | inactive | inactive | inactive | inactive |  |  |  | 
Cc1cn([C@@H]2O[C@H](CO)[C@@H](O)[C@H]2F)c(=O)[nH]c1=O | inactive | inactive | inactive | inactive |  |  |  | 
O=C1NCC2(CCN(CCc3ccccc3)CC2)O1 | inactive | inactive | inactive | inactive |  |  |  | 
CC(C)CCCC(C)NCCC(C)C (stereo not given) | inactive | inactive | inactive | inactive |  |  |  | 
COc1cc(OC)nc(O[C@H](C(=O)O)C(OC)(c2ccccc2)c2ccccc2)n1 | inactive | inactive | inactive | inactive |  |  |  | 

SMILES | Potency [1] | Potency [2] | Potency [3] | Potency [4] | activity change, negative = inhibition [1] | activity change, negative = reduced viability [2] | activity change, negative = lower viability [3] | activity change, negative = inhibition [4]
O=C(O)CCCC[C@@H]1SC[C@@H]2NC(=O)N[C@@H]21 | inactive | inactive | inactive | inactive |  |  |  | 
CN1[C@@H]2CC(OC(=O)[C@H](CO)c3ccccc3)C[C@H]1[C@@H]1O[C@@H]12 (stereo not given in full) | inactive | inactive | inactive | inactive |  |  |  | 
O=c1[nH]cnc2nc[nH]c12 | inactive | inactive | inactive | inactive |  |  |  | 
CC(N=C(NC#N)Nc1ccncc1)C(C)(C)C (stereo not given) | inactive | inactive | inactive | inactive |  |  |  | 
Nc1nc(-c2ccccc2)c(Br)c(=O)[nH]1 | inactive | inactive | inactive | inactive |  |  |  | 
NCC[C@H](O)C(=O)N[C@@H]1C[C@H](N)[C@@H](O[C@H]2O[C@H](CN)[C@@H](O)[C@H](O)[C@@H]2O)[C@H](O)[C@@H]1O[C@H]1O[C@H](CO)[C@@H](O)[C@H](N)[C@@H]1O |  |  |  |  | -6.8% [at 0.757 µM] | -4.3% [at 0.757 µM] | -4.65% [at 0.757 µM] | 19.2% [at 0.757 µM]
COc1c(N2C[C@@H]3CCCN[C@@H]3C2)c(F)cc2c(=O)c(C(=O)O)cn(C3CC3)c12 | inactive | inactive | inactive | inactive |  |  |  | 
CCCc1c(OCCCCc2nn[nH]n2)ccc(C(C)=O)c1O | inactive | inactive | inactive | inactive |  |  |  | 
COc1ccc2nc(SCc3ncc(C)c(OC)c3C)[nH]c2c1 | inactive | inactive | inactive | inactive |  |  |  | 
CCN(CC)S(=O)(=O)c1ccc(C(=O)O)cc1 | inactive | inactive | inactive | inactive |  |  |  | 
CC(C)CN(C[C@@H](O)[C@H](Cc1ccccc1)NC(=O)O[C@H]1CO[C@H]2OCC[C@H]21)S(=O)(=O)c1ccc(N)cc1 | inactive | inactive | inactive | inactive |  |  |  | 
CCCCC(O)/C=C(C)/C=C/C=C/C(=O)N1CCCC1=O (stereo not given) | inactive | inactive | inactive | inactive |  |  |  | 
NC(N)=NS(=O)(=O)c1ccc(N)cc1 | inactive | inactive | inactive | inactive |  |  |  | 
CC(=O)CC(c1ccccc1)c1c(O)c2ccccc2oc1=O (stereo not given) | inactive | inactive | inactive | inactive |  |  |  | 
O=P(O)(O)OCC(O)CO (stereo not given) | inactive | inactive | inactive | inactive |  |  |  | 
CCCCCCCCCCCCCCCCCC(=O)OCC(O)CO (stereo not given) | inactive | inactive | inactive | inactive |  |  |  | 
CCOC(=O)c1ccc(O)c(O)c1 | inactive | inactive | inactive | inactive |  |  |  | 
Cc1coc2ccccc2c1=O | inactive | inactive | inactive | inactive |  |  |  | 
Nc1ncnc2c1ncn2[C@@H]1O[C@H](COP(=O)(O)O)[C@@H](O)[C@H]1O | inactive | inactive | inactive | inactive |  |  |  | 
O=C(NCN1CCOCC1)c1cnccn1 | inactive | inactive | inactive | inactive |  |  |  | 

SMILES | Potency [1] | Potency [2] | Potency [3] | Potency [4] | activity change, negative = inhibition [1] | activity change, negative = reduced viability [2] | activity change, negative = lower viability [3] | activity change, negative = inhibition [4]
COc1c2occc2cc2ccc(=O)oc12 | inactive | inactive | inactive | inactive |  |  |  | 
COC(=O)/C=C\C(=O)OC | inactive | inactive | inactive | inactive |  |  |  | 
CCS(=O)(=O)c1ccc(OC)c(C(=O)OC)c1 | inactive | inactive | inactive | inactive |  |  |  | 
Cc1c(N(C)CS(=O)(=O)O)c(=O)n(-c2ccccc2)n1C | inactive | inactive | inactive | inactive |  |  |  | 
CC(C)=CCC1C(=O)N(c2ccccc2)N(c2ccccc2)C1=O | inactive | inactive | inactive | inactive |  |  |  | 
CN(C)CCc1c[nH]c2ccc(Cn3cncn3)cc12 | inactive | inactive | inactive | inactive |  |  |  | 
CCCc1c2oc(C(=O)O)cc(=O)c2cc2c(=O)cc(C(=O)O)n(CC)c12 | inactive | inactive | inactive | inactive |  |  |  | 
CC(=O)N(c1onc(C)c1C)S(=O)(=O)c1ccc(N)cc1 | inactive | inactive | inactive | inactive |  |  |  | 
Nc1ccc([N+](=O)[O-])c(C(F)(F)F)c1 | inactive | inactive | inactive | inactive |  |  |  | 
Cc1cnc(NS(=O)(=O)c2ccc(N)cc2)nc1 | inactive | inactive | inactive | inactive |  |  |  | 
Nc1ccc(C(=O)O)c(O)c1 | inactive | inactive | inactive | inactive |  |  |  | 
CC(=O)O[C@]1(C(C)=O)CC[C@H]2[C@@H]3C[C@H](C)C4=CC(=O)CC[C@]4(C)[C@H]3CC[C@@]21C | inactive | inactive | inactive | inactive |  |  |  | 
CC(C)[N+](C)(C)CC(O)COc1cccc2ccccc12 (stereo not given) | inactive | inactive | inactive | inactive |  |  |  | 
CN1N=C(C(N)=O)CCC1=O | inactive | inactive | inactive | inactive |  |  |  | 
CCC1(C)CC(=O)NC1=O (stereo not given) | inactive | inactive | inactive | inactive |  |  |  | 
Cc1c(I)c(=O)n(-c2ccccc2)n1C | inactive | inactive | inactive | inactive |  |  |  | 
CCCCCCCC/C=C\CCCCCCCC(=O)NCc1ccc(O)c(OC)c1 | inactive | inactive | inactive | inactive |  |  |  | 
CCCCCCCCCCCCCCCC(=O)OC(C)C | inactive | inactive | inactive | inactive |  |  |  | 
Cn1c(=O)c2[nH]cnc2n(C)c1=O | inactive | inactive | inactive | inactive |  |  |  | 
CC(CCc1ccc2c(c1)OCO2)NN (stereo not given) | inactive | inactive | inactive | inactive |  |  |  | 
